Measured potencies and affinities stand elsewhere. Active and inactive are the calls of the source.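 The calls were made as follows: active = signal-lowering compounds whose fitted half-maximal concentration is at or below twice the top tested dose in every run; inconclusive = runs disagree, flat 30 to 70% inhibition, or poor curve fit; inactive = the rest.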
What follows are compounds tested against Protein S100-A4 (Homo sapiens) (UniProt P26447) (assay: human S100A4 peptide interaction inhibition curves – biochemical, fluorescence polarization, cherry-picked hits, dose response (AID 687001;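 also: 0% = DMSO neutral control wells and -100% = TFP positive control wells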)). Conditions: FP, S100A4/TAMRA-myosin IIA peptide binding; series mostly up to 11 µM; activity change, negative = inhibition: at the top concentration.
Sequence of Protein S100-A4 (Homo sapiens) (P26447 whole entry, looked up): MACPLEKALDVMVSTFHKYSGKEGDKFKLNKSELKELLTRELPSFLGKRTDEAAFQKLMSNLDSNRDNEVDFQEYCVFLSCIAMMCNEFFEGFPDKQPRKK

Activity change, negative = inhibition, inactive:
COc1ccc(C#Cc2ccc([C@@H]3[C@@H](CO)N4CCCCN(C(=O)Nc5ccc(F)cc5)C[C@@H]34)cc2)cc1 31.6%, COC(=O)[C@@H]1[C@@H](CO)[C@@H]2Cn3c(cccc3=O)[C@@H]2N1CC1CCOCC1 0.65%, O=S(=O)(c1ccc2c(c1)CCCN2)N1CCCC2CCCCC21 (centres undefined) 3.23%, CCOC(=O)[C@]12CCCC=C1N(Cc1ccc3c(c1)OCO3)C(=O)[C@H](CC(=O)NCC1CCCCC1)C2 -3.59%, COc1ccc(CN(C)C(=O)Cc2ccc(S(=O)(=O)N3CCOCC3)s2)cc1OC -3.1%, Cc1cnc(C(=O)OCC(=O)c2ccccc2)cn1 9.27%, C[C@@H]1CN([C@H](C)CO)C(=O)Cc2cc(NC(=O)CCN3CCOCC3)ccc2O[C@H]1CN(C)Cc1ccc2c(c1)OCO2 -0.504%, CCC1(c2ccc(F)cc2)NC(=O)N(CC(=O)N2CCc3ccccc3C2)C1=O (centres undefined) 1.7%, O=C(Nc1nnc(S(=O)(=O)N2CCN(c3ccc(F)cc3)CC2)s1)c1ccccc1 2.56%, CC(=O)N1CCCCN2[C@@H](CO)[C@H](c3ccc(-c4cccc(C(=O)N(C)C)c4)cc3)[C@@H]2C1 20.4%, COc1cccc(-c2ccc3c(c2)[C@H]2[C@H](CCN2C(=O)c2ccc4c(c2)OCO4)[C@H](CO)N3C)c1 9.07%, CCCN(CCC)Cc1cc(=O)oc2cc(C)c(C)cc12 -1.88%, COc1ccc(C(CNC(=O)CNC(=O)c2ccc(F)cc2)N2CCCC2)cc1 (centres undefined) -0.057%, COc1cc2cc(-c3ccc(O)cc3O)nc(C)c2cc1OC -6.81%, Cc1ccc(S(=O)(=O)Nc2ccc3c(c2)C(=O)N([C@@H](C)CO)C[C@@H](C)[C@@H](CN(C)CC2CC2)OCCCC[C@@H](C)O3)cc1 -4.32%, O=C(CC1C[C@H](C(=O)N2CCCCC2)[C@@]2(CCc3ccccc3)c3[nH]c4ccccc4c3CCN2C1=O)NCCC1=CCCCC1 (some centres undefined) -5.01%, COc1cccc(CC(NC(C)=O)C(=O)NC2CCN(S(=O)(=O)c3ccc(NC(C)=O)cc3)CC2)c1OC (centres undefined) -4.43%, Cc1cc(OCC(=O)NCCc2c[nH]c3ccccc23)c2c(C)cc(=O)oc2c1 -1.62%, Cc1cc(Cl)nc(-n2nc(C)cc2C)n1 1.74%, O=C1CCc2cc(S(=O)(=O)N3CCCCC3)cc3c2N1CCC3 28.8%, O=C(CCN1CCCCC1)N[C@H]1CC[C@H](CCn2cc(-c3ccccc3)nn2)O[C@@H]1CO 0.877%, CCn1cc(CNC(=O)C2CCC(=O)N(CCc3cccc(F)c3)C2)cn1 (centres undefined) -4.76%, CCCNC(=O)N1[C@@H]2c3ccc(-c4ccccc4OC)c(=O)n3C[C@@H]2[C@@H](CO)[C@@H]1C(=O)NC1CCC1 -1.44%, Cc1ccc(S(=O)(=O)Nc2ccc3c(c2)C(=O)N([C@H](C)CO)C[C@@H](C)[C@@H](CN(C)S(=O)(=O)c2ccc(C)cc2)OCCCC[C@@H](C)O3)cc1 23.3%, COc1cccc(CN2CC(C(=O)NCC3CCOCC3)CCC2=O)c1 (centres undefined) -0.108%, CCCCn1cnc2c(SCc3ccc(Cl)cc3)nc(N)nc21 -4.13%, COc1ccccc1-c1ccc2c(c1)O[C@H](CN(C)C(C)=O)[C@@H](C)CN([C@@H](C)CO)S2(=O)=O 0.172%, O=C(c1ccccc1)N1CC2(C1)[C@H](c1ccccc1)[C@@H](CO)N2Cc1ccccn1 -3.57% [at 10 µM], COc1ccc(NC(=O)N(C)C[C@@H]2OCCCC[C@@H](C)Oc3ccc(NS(=O)(=O)c4ccc(Cl)cc4)cc3C(=O)N([C@H](C)CO)C[C@@H]2C)cc1 20%, C[C@@H]1CN([C@H](C)CO)C(=O)CCCn2cc(nn2)CO[C@H]1CN(C)S(C)(=O)=O -4.05%, COc1ccc(N2CC(C(=O)Nc3ccccc3N3CCCC3)CC2=O)c(OC)c1 (centres undefined) 3.1%, O=C1CN(Cc2ccc(F)cc2)C[C@@H]2[C@@H](c3ccc(-c4ccccc4F)cc3)[C@H](CO)N12 1.79%, CS(=O)(=O)N(CCc1ccccc1)CC(=O)N1CCCCCC1 -5.34%, C[C@@H]1CN([C@H](C)CO)C(=O)c2cc(C#Cc3ccccc3)cnc2O[C@@H]1CN(C)C(=O)c1ccccc1F 1.29%, CCCC(=O)Nc1ccc2c(c1)OC[C@@H](C)N(Cc1ccncc1)C[C@H](C)[C@H](OC)CN(C)C2=O -1.51%, C[C@@H]1CN([C@@H](C)CO)C(=O)c2cc(C#C[C@@H](C)O)cnc2O[C@H]1CN(C)C(=O)Cc1ccncc1 21%, COc1ccc(CN2C(=O)c3ccccc3C2c2nnnn2Cc2ccccc2)cc1OC (centres undefined) 4.94%, CCCCn1c(SCC(=O)NC2CCS(=O)(=O)C2)nc2ccccc2c1=O (centres undefined) 15.2%, Cc1ccc(CNS(=O)(=O)c2ccc(C)s2)cc1 0.881%

Source: PubChem BioAssay AID687001 (Broad Institute, 2013)
